Results taken from PubChem BioAssay AID1159580 (chemical genetic matrix, 2015).
Where “and” joins values, the source holds several entries; their conditions need not be identical. Identical values can stand only once. Screen size: about 5,500 compounds; about 2,000 (36%) were called active. Inconclusive results (about 18%) are left out. Rule as the data show it: active = normalized growth mostly below about 0.91 (no sharp cut-off); inconclusive = no clear call, values can overlap the other calls; inactive = mostly above about 0.92. Some of the results follow.

Test: chemical genetic growth profiling, strain panel (AID 1159580);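 also: tested at 20 µM; growth read once vehicle control cultures reached saturation at 30 °C; 1 = growth at the plate median or of vehicle wells; lower values mean less growth of the strain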
Settings: growth OD

Measured: normalized growth

OCCN1CCN(CCCN2c3ccccc3Sc3ccc(C(F)(F)F)cc32)CC1
active: S. cerevisiae deletion strains, locus YKR001C, strain vps1, active compounds read low 0.864 | S. cerevisiae deletion strains, locus YLR039C, strain RIC1, active compounds read low 1.48 [resistant] | S. cerevisiae deletion strains, locus YLR262C, strain YPT6, active compounds read low 1.41 [resistant] | S. cerevisiae deletion strains, locus YLR342W, strain FKS1 (second series), active compounds read low 0.723 | S. cerevisiae deletion strains, locus YLR342W, strain FKS1, active compounds read low 0.807 | S. cerevisiae deletion strains, locus YLR418C, strain cdc73, active compounds read low 0.76 | S. cerevisiae deletion strains, locus YMR058W, strain fet3, active compounds read low 0.884 | S. cerevisiae deletion strains, locus YMR231W, strain pep5, active compounds read low 0.0843 | S. cerevisiae deletion strains, locus YOR083W, strain WHI5, active compounds read low 0.855 | S. cerevisiae deletion strains, locus YOR106W, strain vam3, active compounds read low 0.644 | S. cerevisiae deletion strains, locus YPL051W, strain arl3, active compounds read low 0.874 | S. cerevisiae deletion strains, locus YPR163C, strain tif3, active compounds read low 0.89 | S. cerevisiae deletion strains, strain wtn01, active compounds read low 0.887
inactive: S. cerevisiae deletion strains, locus YJR075W, strain HOC1, active compounds read low 0.939 and 0.985 | S. cerevisiae deletion strains, locus YKL009W, strain mrt4, active compounds read low 0.926 | S. cerevisiae deletion strains, locus YKL068W, active compounds read low 0.987 | S. cerevisiae deletion strains, locus YKL085W, strain MDH1 (second series), active compounds read low 0.981 | S. cerevisiae deletion strains, locus YKL085W, strain MDH1, active compounds read low 0.981 | S. cerevisiae deletion strains, locus YKL160W, strain elf1, active compounds read low 0.907 | S. cerevisiae deletion strains, locus YKL190W, strain CNB1, active compounds read low 0.975 | S. cerevisiae deletion strains, locus YKR026C, strain gcn3, active compounds read low 0.998 | S. cerevisiae deletion strains, locus YKR091W, strain srl3, active compounds read low 0.976 | S. cerevisiae deletion strains, locus YLL001W, strain dnm1, active compounds read low 0.983 | S. cerevisiae deletion strains, locus YLL026W, active compounds read low 0.968 | S. cerevisiae deletion strains, locus YLL041C, strain sdh2, active compounds read low 0.968 | S. cerevisiae deletion strains, locus YLR027C, strain aat2, active compounds read low 0.951 | S. cerevisiae deletion strains, locus YLR058C, strain SHM2, active compounds read low 0.976 | S. cerevisiae deletion strains, locus YLR102C, strain apc9, active compounds read low 0.995 | S. cerevisiae deletion strains, locus YLR221C, strain rsa3, active compounds read low 0.975 | S. cerevisiae deletion strains, locus YLR258W, strain gsy2, active compounds read low 0.949 | S. cerevisiae deletion strains, locus YLR262C, strain YPT6 (second series), active compounds read low 1.04 | S. cerevisiae deletion strains, locus YLR268W, strain sec22, active compounds read low 0.901 | S. cerevisiae deletion strains, locus YLR320W, strain mms22, active compounds read low 0.999 | S. cerevisiae deletion strains, locus YLR330W, strain CHS5, active compounds read low 1.03 | S. cerevisiae deletion strains, locus YLR357W, strain rsc2, active compounds read low 0.984 | S. cerevisiae deletion strains, locus YLR370C, strain arc18, active compounds read low 0.952 | S. cerevisiae deletion strains, locus YLR371W, strain rom2, active compounds read low 0.983 | S. cerevisiae deletion strains, locus YLR384C, strain iki3, active compounds read low 0.981 | S. cerevisiae deletion strains, locus YML016C, strain PPZ1, active compounds read low 0.994 | S. cerevisiae deletion strains, locus YML032C, strain rad52, active compounds read low 0.926 | S. cerevisiae deletion strains, locus YML120C, strain ndi1, active compounds read low 0.995 | S. cerevisiae deletion strains, locus YML124C, strain tub3, active compounds read low 1 | S. cerevisiae deletion strains, locus YMR078C, strain ctf18, active compounds read low 0.986 | S. cerevisiae deletion strains, locus YMR125W, strain sto1, active compounds read low 0.957 | S. cerevisiae deletion strains, locus YMR129W, active compounds read low 0.978 | S. cerevisiae deletion strains, locus YMR205C, strain PFK2, active compounds read low 0.992 | S. cerevisiae deletion strains, locus YMR223W, strain ubp8, active compounds read low 0.963 | S. cerevisiae deletion strains, locus YMR263W, strain SAP30, active compounds read low 0.933 and 0.994 | S. cerevisiae deletion strains, locus YMR307W, strain GAS1, active compounds read low 0.852 and 1.02 | S. cerevisiae deletion strains, locus YNL067W, strain RPL9B, active compounds read low 0.921 | S. cerevisiae deletion strains, locus YNL071W, strain lat1, active compounds read low 0.988 | S. cerevisiae deletion strains, locus YNL128W, strain TEP1, active compounds read low 0.944 | S. cerevisiae deletion strains, locus YNL153C, strain GIM3, active compounds read low 0.919 and 0.859 | S. cerevisiae deletion strains, locus YNL175C, strain NOP13, active compounds read low 1.01 | S. cerevisiae deletion strains, locus YNL197C, strain WHI3, active compounds read low 1.01 | S. cerevisiae deletion strains, locus YNL209W, strain ssb2, active compounds read low 0.952 | S. cerevisiae deletion strains, locus YNL224C, strain SQS1, active compounds read low 1.02 | S. cerevisiae deletion strains, locus YNL233W, strain BNI4, active compounds read low 0.909 | S. cerevisiae deletion strains, locus YNL248C, strain rpa49, active compounds read low 0.901 | S. cerevisiae deletion strains, locus YNL250W, strain rad50, active compounds read low 0.989 | S. cerevisiae deletion strains, locus YNL271C, strain bni1, active compounds read low 0.986 | S. cerevisiae deletion strains, locus YNL298W, strain CLA4, active compounds read low 0.963 | S. cerevisiae deletion strains, locus YNL307C, strain MCK1, active compounds read low 0.98 | S. cerevisiae deletion strains, locus YNL322C, strain KRE1 (second series), active compounds read low 0.968 | S. cerevisiae deletion strains, locus YNL322C, strain KRE1, active compounds read low 0.995 | S. cerevisiae deletion strains, locus YNR049C, strain mso1, active compounds read low 0.984 | S. cerevisiae deletion strains, locus YNR052C, strain pop2, active compounds read low 0.938 | S. cerevisiae deletion strains, locus YOL006C, strain TOP1, active compounds read low 0.629 | S. cerevisiae deletion strains, locus YOL012C, strain htz1 1.6 | S. cerevisiae deletion strains, locus YOL147C, strain pex11, active compounds read low 0.986 | S. cerevisiae deletion strains, locus YOR001W, strain rrp6, active compounds read low 0.943 | S. cerevisiae deletion strains, locus YOR061W, strain CKA2, active compounds read low 0.987 | S. cerevisiae deletion strains, locus YOR069W, strain VPS5, active compounds read low 0.986 | S. cerevisiae deletion strains, locus YOR070C, strain gyp1, active compounds read low 0.938 | S. cerevisiae deletion strains, locus YOR080W, strain dia2, active compounds read low 0.989 | S. cerevisiae deletion strains, locus YOR083W, strain WHI5 (second series), active compounds read low 0.886 | S. cerevisiae deletion strains, locus YOR136W, strain idh2, active compounds read low 0.978 | S. cerevisiae deletion strains, locus YOR144C, strain elg1, active compounds read low 0.999 | S. cerevisiae deletion strains, locus YOR184W, strain ser1, active compounds read low 0.99 | S. cerevisiae deletion strains, locus YOR265W, strain rbl2, active compounds read low 0.986 | S. cerevisiae deletion strains, locus YOR270C, strain vph1, active compounds read low 0.788 | S. cerevisiae deletion strains, locus YOR290C, strain snf2, active compounds read low 0.911 | S. cerevisiae deletion strains, locus YOR316C, strain cot1, active compounds read low 0.991 | S. cerevisiae deletion strains, locus YPL055C, strain LGE1, active compounds read low 0.902 and 0.943 | S. cerevisiae deletion strains, locus YPL078C, strain atp4, active compounds read low 0.941 | S. cerevisiae deletion strains, locus YPL106C, strain sse1, active compounds read low 0.988 | S. cerevisiae deletion strains, locus YPL240C, strain hsp82, active compounds read low 0.984 | S. cerevisiae deletion strains, locus YPL241C, strain CIN2, active compounds read low 0.997 | S. cerevisiae deletion strains, locus YPR119W, strain clb2, active compounds read low 0.988 | S. cerevisiae deletion strains, locus YPR141C, strain kar3, active compounds read low 0.985 | S. cerevisiae deletion strains, locus YPR167C, strain met16, active compounds read low 0.984 | S. cerevisiae strains, strain wild type, active compounds read low 0.949
